Reference: PubChem BioAssay (EPA / NIEHS)
Inconclusive results are not listed. Active and inactive are the calls of the source. How the source made its calls: active means hit-call score of the fitted dose curve at least 0.9, where 1 is the maximum; inconclusive means response in the unintended direction; inactive means score below 0.9.

read-out: sulfotransferase (SULT2A), SULT2A1 (gene 6822); assay: CLD_SULT2A_6hr: CellzDirect (CLD) Gene Expression Assay for sulfotransferase (SULT2A) at 6 hours (AID 2283669);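 further: hits raise transcript level above the DMSO vehicle baseline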
Experimental: CLD_6hr is a cell-based, multiplexed-readout assay that uses hepatocyte, a human liver primary cell, with measurements taken at 6 hours after chemical dosing in a 96-well plate.CLD_SULT2A_6hr is one of 16 assay component(s) measured or calculated from the CLD_6hr assay. It is designed to make measurements of mRNA induction, a form of inducible reporter, as detected with chemiluminescence signals by Quantitative Nuclease Protection Assay (qNPA) technology.Data from the assay component CLD_SULT2A_6hr was analyzed at the endpoint, CLD_SULT2A_6hr, in the positive analysis fitting direction relative to DMSO as the negative control and baseline of activity. Using a type of inducible reporter, gain-of-signal activity can be used to understand changes in the reporter gene as they relate to the gene SULT2A1. Furthermore, this assay endpoint can be referred to as a primary readout. To generalize the intended target to other relatable targets, this assay endpoint is annotated to the transferase intended target family, where subfamily is sulfotransferase.
Human hepatocyte cultures were treated daily for two consecutive days with fresh dosing solutions containing appropriate concentrations of the 320 ToxCast chemicals (chemical identities were blinded to CellzDirect and other ToxCast collaborators), vehicle control (0.2% DMSO), and positive control inducers as summarized in Table 1. Due to the large number of treatment groups and chemicals examined, the ToxCast chemicals were divided into two groups (spanning two independent cultures of hepatocytes from separate donor preparations (Hu778: ToxCast plates 1 and 2; Hu776: ToxCast plates 3 and 4). Each preparation of human hepatocyte cultures was treated with respective vehicle control, medium only control, set of six positive controls/reference chemicals for the five hepatic receptor pathways, and a subset of eight of the ToxCast chemicals (indoxacarb, pyrithiobac-sodium, norflurazon, cyhalofop-butyl, methomyl, thiram, acetochlor, and propiconazole). These replicate data, coupled with internal replicates designed within the blinded ToxCast chemical library, provided additional data to evaluate interindividual differences between hepatocyte preparations and their potential impact on chemical profiles.Cell morphology and integrity were evaluated using phase-contrast microscopy as an indicator of hepatocyte cell health (Tyson & Green, 1987). Cultures for each treatment group (i.e., media, vehicle [0.2% DMSO], positive control inducers [multiple concentrations], and the ToxCast chemicals [multiple concentrations]) were observed and cell morphology was assessed relative to vehicle control cultures at each harvest time point (0, 6, 24, or 48 h). […] Images were evaluated at the conclusion of the study to assess changes in cell integrity and account for the effects of chemical exposure on uncharacteristic changes in concentration-dependent gene expression profiles. The results from these determinations of apparent cytotoxicity were annotated (yes/no) alongside the corresponding qNPA data for reference.At the conclusion of each treatment period, hepatocyte cultures (96-well) were washed with 1 volume of HBSS, lysed by addition of 25 ul ArrayPlate lysis buffer (HTG, Tucson, AZ), and 70 ul/well of Denaturation Oil, denatured by incubation at 95C for 10 min, and frozen at approximately -70C until analysis by nuclease protection assay (qNPA) (Roberts et al., 2007). For qNPA analysis, cell lysates were thawed at 50C for approximately 30 min, qNPA probes were added, and samples were incubated at 95C for 10 min to begin the detection process by denaturing the target RNA, dissociating the duplexes and secondary structure hybridization. At the conclusion of the hybridization period, S1 nuclease reagent was added to each sample to digest all nonprotected nucleotides at 50C for 60-90 min. […]

`C=CCOC(Cn1ccnc1)c1ccc(Cl)cc1Cl` (stereo not given) was tested. Which outcome did it give?
Its outcome is “inactive”.

`CCCN(CCC)C(=O)SCC` was tested. Which outcome did it give?
The outcome was “inactive”.

How did the outcome turn out when `CCN(CC)C(=O)c1cccc(C)c1` was run?
The outcome was “inactive”.

How did the outcome turn out when `CCCCC(CC)COC(=O)c1ccccc1C(=O)O` (stereo not given) was run?
The outcome was “inactive”.

How did the outcome turn out when `COC(=O)CSc1cc(N=c2sc(=O)n3n2CCCC3)c(F)cc1Cl` was run?
The outcome was “inactive”.

How did the outcome turn out when `CCOC(=O)NCCOc1ccc(Oc2ccccc2)cc1` was run?
The outcome was “inactive”.

`COC(=O)c1cccc(C)c1S(=O)(=O)NC(=O)Nc1nc(OCC(F)(F)F)nc(N(C)C)n1` was tested. Which outcome did it give?
Its outcome is “inactive”.

For `CC1(C)C(C=C(Cl)Cl)C1C(=O)OCc1cccc(Oc2ccccc2)c1` (stereo not given), which outcome is on record?
Its outcome is “inactive”.

With `CSC(=O)c1cccc2nnsc12` as the compound, how does the outcome read?
Its outcome is “inactive”.

For `CCCOC(=O)NCCCN(C)C`, which outcome is on record?
Its outcome is “inactive”.

Which outcome does the source give for `CCCCCOC(=O)COc1cc(N2C(=O)C3=C(CCCC3)C2=O)c(F)cc1Cl` here?
The outcome was “inactive”.

For `CN(C)C(=O)Nc1ccc(Cl)c(Cl)c1`, which outcome is on record?
Its outcome is “inactive”.

`CC(C)(C)[C@@H](O)[C@@H](Cc1ccc(Cl)cc1)n1cncn1` was tested. Which outcome did it give?
Its outcome is “inactive”.

How did the AC50 turn out when `S=C([S-])NCCNC(=S)[S-].[Mn+2]` was run?
Its AC50 is 3.97 µM (active).

For `CCOC(=O)C(C)Oc1ccc(Oc2nc3ccc(Cl)cc3o2)cc1` (stereo not given), which outcome is on record?
Its outcome is “inactive”.

For `CCOC(=O)COc1cc(-n2ncc(C(F)(F)F)c(C)c2=O)c(F)cc1Cl`, which outcome is on record?
The outcome was “inactive”.

How did the outcome turn out when `CCCOC(=O)c1ccc(C(=O)OCCC)nc1` was run?
Its outcome is “inactive”.

How did the outcome turn out when `N#CSCSc1nc2ccccc2s1` was run?
Its outcome is “inactive”.

Which outcome does the source give for `COC(=O)c1ccc(CNS(C)(=O)=O)cc1S(=O)(=O)NC(=O)Nc1nc(OC)cc(OC)n1` here?
The outcome was “inactive”.

`COC(=O)c1ccc(I)cc1S(=O)(=O)NC(=O)Nc1nc(C)nc(OC)n1` was tested. Which outcome did it give?
Its outcome is “inactive”.

How did the outcome turn out when `CCN(Cc1c(F)cccc1Cl)c1c([N+](=O)[O-])cc(C(F)(F)F)cc1[N+](=O)[O-]` was run?
The outcome was “inactive”.

With `CCSC(=O)N(CC(C)C)CC(C)C` as the compound, how does the outcome read?
Its outcome is “inactive”.

For `O=C(O)C1(C(=O)Nc2ccc(Cl)cc2Cl)CC1`, which outcome is on record?
Its outcome is “inactive”.

Which outcome does the source give for `Cc1nn(C)c(Oc2ccccc2)c1C=NOCc1ccc(C(=O)OC(C)(C)C)cc1` here?
Its outcome is “inactive”.

For `CCCN(CCC)c1c([N+](=O)[O-])cc(C(F)(F)F)c(N)c1[N+](=O)[O-]`, which outcome is on record?
The outcome was “inactive”.

With `CC(C)(c1ccc(O)cc1)c1ccc(O)cc1` as the compound, how does the outcome read?
The outcome was “inactive”.

`Oc1ccc(C(c2ccc(O)cc2)C(Cl)(Cl)Cl)cc1` was tested. Which outcome did it give?
Its outcome is “inactive”.

`CCCCOC(=O)[C@@H](C)Oc1ccc(Oc2ccc(C(F)(F)F)cn2)cc1` was tested. Which outcome did it give?
Its outcome is “inactive”.

With `COC(=O)c1c(Cl)nn(C)c1S(=O)(=O)NC(=O)Nc1nc(OC)cc(OC)n1` as the compound, how does the outcome read?
Its outcome is “inactive”.

Which outcome does the source give for `COc1nc(C)nc(NC(=O)NS(=O)(=O)c2ccccc2OCCCl)n1` here?
The outcome was “inactive”.

`S=C(S)NCCNC(=S)S.[Mn+2].[S-]C([S-])=NCCN=C([S-])[S-].[Zn+2]` was tested. Which outcome did it give?
Its outcome is “inactive”.

For `C#CCOC(=O)[C@@H](C)Oc1ccc(Oc2ncc(Cl)cc2F)cc1`, which outcome is on record?
Its outcome is “inactive”.

With `CCCCOC(=O)C(C)Oc1ccc(Oc2ccc(C(F)(F)F)cn2)cc1` (stereo not given) as the compound, how does the outcome read?
Its outcome is “inactive”.

Which outcome does the source give for `CCCCC(CC)CN1C(=O)C2C3C=CC(C3)C2C1=O` (stereo not given) here?
The outcome was “inactive”.

For `CCCCOCCOCCOCc1cc2c(cc1CCC)OCO2`, which outcome is on record?
Its outcome is “inactive”.

How did the outcome turn out when `CCOC(=O)[C@H](C)Oc1ccc(Oc2nc3ccc(Cl)cc3o2)cc1` was run?
Its outcome is “inactive”.

For `CCNc1nc(N)nc(Cl)n1`, which outcome is on record?
The outcome was “inactive”.

How did the outcome turn out when `COC(=O)c1ccccc1C(=O)O` was run?
The outcome was “inactive”.

`CCC(C)OC(=O)N1CCCCC1CCO` (stereo not given) was tested. Which outcome did it give?
The outcome was “inactive”.

How did the outcome turn out when `COc1c(Cl)ccc(Cl)c1C(=O)O` was run?
The outcome was “inactive”.
